Screens (PubChem)
Shown are actives, neighbours in structure and some others; about 21% of the full set was active somewhere.
Shiga toxin inh – inhibitors of Shiga toxin in Vero cells. Vero cells, Shiga toxin protein synthesis inhibition reporter. inhibition, % at 38.7 µM. 290,000 tested, 9.2% active. AID 2315; in the data active = inhibition mostly above about 28%, no sharp cut-off; inactive = mostly below about 43%
Pf growth 48h – P. falciparum growth inhibition at 48 hours (one generation); Potency, µM (doses to about 28.7 µM), actives largely listed as inhibitors; 310,000 tested, 5.9% active; P. falciparum luciferase growth in erythrocytes, 48 h
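Firefly luciferase activity from engineered P. falciparum reports growth; inhibitors lower the luminescent signal. Cultures contained 2% hematocrit erythrocytes at 0.1% final parasitemia.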
Cycloheximide cs – affects cycloheximide protein synthesis inhibition readout, counter-screen. cell reporter, cycloheximide protein synthesis inhibition counterscreen. max response, %. 300,000 tested, 12% active. AID 2314; in the data active = max response mostly above about 13%, no sharp cut-off; inactive = mostly below about 14%; also: read at 38.3 µM for the half of the compounds with a filed dose
Pf growth 96h – P. falciparum growth inhibition at 96 hour, primary screen for plastid delayed-death inhibitors. P. falciparum luciferase reporter growth, 96 h. Potency, µM (series often up to 28.7 µM), actives largely listed as inhibitors. 320,000 tested, 6.9% active. AID 504834
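P. falciparum expressing integrated firefly luciferase grown in erythrocytes (2% hematocrit, 0.05% parasitemia final) with compounds for 96 hours at 37 C, 5% CO2. Growth inhibition read as loss of luminescence after adding luciferase detection reagent.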
NS1 function inh – influenza NS1 inhibition; 270,000 tested, 0.4% active; Potency, µM (series often up to 46.1 µM); calls by dose curve; also: actives are rising curves; nearly all actives have a fitted effect of over 50% in size
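OD600 was taken as the measure of yeast growth restored by compound in an NS1-expressing S. cerevisiae strain. Cells had been washed out of glucose medium and diluted 1:100 into galactose -URA medium, pH 6.0.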
Hits are given with their value; - = inactive; ? = inconclusive; . = no result given; + = active, no number; [ ] = remark or other dose. Unless noted, calls follow the shape of the dose curve; as a rule, active = well fitted inhibition curve with a large enough effect; inconclusive = small, poorly fitted or top-dose-only effect, or another doubt; inactive = no such curve, though single readings can be large or run the other way.

SMILES | Shiga toxin inh | Pf growth 48h | Cycloheximide cs | Pf growth 96h | NS1 function inh
CCNc1nc(NCC)n2c(SCC(=O)Nc3ccc(C)c(C)c3)nnc2n1 | . | 9.3µM | . | - | .
Fc1cnc(N2CCOCC2)nc1N1CCc2ccccc21 | + | ? | - | . | -
COC(=O)C1=NNC2C(=O)N(c3ccc(C)cc3)C(=O)C12 (centres undefined) | - | - | - | ? | .
O=C1NC(=O)/C(=C/c2ccccn2)S1 | - | - | - | - | -
Cc1ccc(Nc2nc3c(s2)CCC3)c(C)c1 | 56.5 | - | 32.0 | - | -
OC(COc1ccc(CNCc2cccnc2)cc1)CN1CCc2ccccc2C1 (centres undefined) | - | ? | - | - | -
CCOC(=O)COn1c(=O)c(=O)n(O)c2ccccc21 | - | - | - | - | -
O=C(CN(Cc1cccs1)C(=O)c1csnn1)NC1CCCC1 | - | - | - | ? | -
COC(=O)[C@H](Cc1ccccc1)NC(=O)N(C)Cc1ccccc1 | - | - | 17.9 | - | -
Cc1cc(C(=O)OCC(=O)NCc2ccco2)c(C)n1-c1ccc(F)cc1 | - | 8.3µM | - | ? | -
O=S(=O)(Cc1ccccc1)N1CCN(Cc2ccc(Br)cc2)CC1 | 31 | - | 35 | ? | -
CC(C)CC(OC(=O)c1ccco1)C(=O)NC1CCCC1 (centres undefined) | - | - | - | - | -
Cc1cc(C)c2nc(SCC(=O)NCCN3C(=O)CSC3=O)cc(C)c2c1 | - | - | - | - | -
Cc1ccccc1C(=O)NNC(=S)NC(=O)c1cccs1 | - | ? | 21.4 | ? | -
Oc1ccc([C@H](O)C2CCCCN2)cc1O (some centres undefined) | . | . | . | . | -
COC(=O)c1c(C)n(-c2ccc(OC)cc2)c2ccc(O)cc12 | - | 11.7µM | - | - | -
O=C(Nc1ncc(Cc2ccccc2Cl)s1)c1ccc([N+](=O)[O-])cc1 | - | - | - | ? | -
COc1ccc(CN2CCN(C(=O)c3ccco3)CC2)cc1OCc1ccccc1 | - | ? | - | 0.093µM | -
O=C(NCCC1CCCCN1S(=O)(=O)c1ccccc1)C(=O)NCc1ccccc1F (centres undefined) | . | - | . | ? | .
COc1cc2c(cc1OC)C(C)N(C(=O)C(NC(=O)c1ccccc1)C(C)C)CC2 (centres undefined) | - | ? | - | ? | -
Cc1ccc2cc(CN(CCN3CCCC3)C(=O)Nc3ccc(F)cc3)c(=O)[nH]c2c1C | - | 13µM | - | - | ?
CCCCOc1ccc(/C=C/C(=O)OCC(=O)N2CC(=O)Nc3ccccc32)cc1OCC | - | 10.4µM | - | ? | -
Cc1nn(-c2ccccc2)cc1C(=S)Nc1ccccc1 | 64 | - | 27 | - | -
Cc1ccc(C(=O)O)cc1NCc1ccncc1 | . | - | - | - | -
COc1cc(/C=C2\C(=N)N3N=CSC3=NC2=O)ccc1OS(=O)(=O)c1ccccc1 | - | - | 15.8 | ? | ?
SMILES | Shiga toxin inh | Pf growth 48h | Cycloheximide cs | Pf growth 96h | NS1 function inh
CC(C)[C@H](NC(=O)N1CCn2c1nc1ccccc12)C(=O)NC1CCCCC1 | - | - | - | ? | -
CCCn1c(-c2ccc(OC)cc2)nc2ccccc21 | - | ? | 13.2 | ? | -
CC1CC(C)CN(C(=O)CCn2c(=O)oc3ccccc32)C1 (centres undefined) | - | - | - | - | -
CCCCOc1ccc(C(=O)NCC(=O)NCC(c2ccco2)N2CCCCC2)cc1 (centres undefined) | . | ? | . | - | .
O=C(Nc1ccc(SC(F)F)cc1)C12CCC(CC1)C2 | 77 | - | 19 | - | -
Cc1csc(NC(=O)c2ccoc2C)n1 | 63.6 | - | 49.2 | - | -
COc1ccc(C(=O)NCc2ccc(N3CCN(C(=O)OC(C)(C)C)CC3)cc2)cc1 | - | ? | - | ? | -
Cc1onc(-c2ccccc2)c1C(=O)Nc1sc2c(c1C#N)CCC(C)C2 (centres undefined) | - | - | - | ? | -
COC(=O)C1=C(C)NC(=O)NC1c1ccc2ccccc2c1 (centres undefined) | - | ? | - | 10µM | -
COc1cccc(CNC(=O)CCCn2ncn3c(cc4occc43)c2=O)c1 | - | ? | - | 4.65µM | -
CCn1c2ccccc2c2nnc(SCN3C(=O)c4ccccc4C3=O)nc21 | . | . | . | . | -
Cc1cc(C)c2[nH]c(=O)c(CN(Cc3cccs3)C(=S)NCC3CCCO3)cc2c1 (centres undefined) | - | ? | - | - | -
COc1ccc(NC(=O)NNC(=O)c2ccc(-c3ccccc3)cc2)cc1 | - | - | - | - | -
CCOc1ccc(Nc2nc(Nc3ccc(O)cc3)nc(C)c2[N+](=O)[O-])cc1 | - | - | - | ? | -
COc1cccc(N2CCN(c3ccc(S(=O)(=O)N4CCCC4)cc3)CC2)c1 | - | - | - | ? | -
CCOC(=O)C1(Cc2cccc(Cl)c2)CCCN(C(=O)c2ccc(COC)s2)C1 (centres undefined) | - | ? | 20.0 | - | -
Cc1ccc(NC(=O)CSc2ncccn2)cc1F | 64 | - | 46 | - | .
O=C(NC1CCCC1)C(c1ccccc1)N(Cc1cccnc1)C(=O)Cc1cccs1 (centres undefined) | - | - | - | - | -
COc1ccc2nc(N3C(=O)CC(C(C)c4ccccc4)C3=O)sc2c1 (centres undefined) | - | - | - | 3.7µM | -
CN(C)S(=O)(=O)c1ccc(C(=O)OCc2ccc([N+](=O)[O-])cc2)cc1 | - | - | 13 | - | -
COc1cccc(N2CC(C(=O)NNC(=O)c3ccc(Cl)cc3)CC2=O)c1 (centres undefined) | - | - | - | 5.9µM | -
CCCc1cc(=O)n2[nH]c(C)c(-c3ccc(OC)cc3)c2n1 | - | - | - | ? | -
CN(C)C(=O)/C(=C/c1cn(-c2ccccc2)nc1-c1cccc([N+](=O)[O-])c1)NC(=O)c1ccccc1 | - | - | - | - | -
Cc1nn(-c2ccc(Cl)cc2)c(=O)c2c(C)noc12 | - | - | - | - | -
CN(C)/C=C/C(=O)c1cnc(-c2ccccn2)s1 | 90 | - | 36 | - | .
SMILES | Shiga toxin inh | Pf growth 48h | Cycloheximide cs | Pf growth 96h | NS1 function inh
CCOc1ccc(C(CC(=O)O)NC(=O)C(CC)c2ccccc2)cc1 (centres undefined) | - | - | - | - | -
COC(=O)CNC(c1ccccc1)c1cc(Cl)ccc1NC(=O)c1cccc(Cl)c1 (centres undefined) | - | ? | - | ? | -
FC(F)(F)c1nnc(-c2ccccc2)nc1Sc1ccc(Cl)cc1 | - | ? | - | - | -
C/C=C/c1ccc(OCCCn2cncn2)c(OC)c1 | - | - | 11 | - | -
CCC(C)C1/C=C\CCCC(=O)N1Cc1ccc(C)cc1 (centres undefined) | - | . | - | . | .
CC(=O)c1ccc(NC(=O)COC(=O)c2ccccc2Sc2ccccc2C#N)cc1 | - | - | 15.2 | - | -
CCn1c(=O)[nH]c(=O)c2c(N)c(C(=O)c3cc(F)ccc3F)sc21 | - | ? | - | ? | -
CN(C)c1ccnc2sc(C(=O)NCc3ccccc3)c(N)c12 | - | ? | - | - | -
O=C(CSc1nnc(-c2ccccc2Cl)o1)N1CCCCC1 | 83 | - | 37 | - | -
CCCC(=O)Nc1ccc(Nc2ccccc2)cc1 | 35 | - | 23 | - | -
COn1c(SCc2ccc(C)cc2C)nc2ccccc2c1=O | - | ? | - | ? | -
NC(=O)c1cc(Cc2ccccc2)sc1NC(=O)c1ccco1 | 78 | - | 47 | . | -
